The values that follow come from article PMC10668032, “Altered binding affinity of SIX1-Q177R correlates with enhanced WNT5A and WNT pathway effector expression in Wilms tumor”.

The full ranking holds about 33,000 sequences; the median of “e-score” is about -0.053, and the highest 2% start at about 0.38. Only a selection was taken, and the highest values are over-represented in it overall.

For this assay, the target named is T1, SIX1 homeodomain (reference allele) (human, UniProt Q15475 108-198).
T1 sequence: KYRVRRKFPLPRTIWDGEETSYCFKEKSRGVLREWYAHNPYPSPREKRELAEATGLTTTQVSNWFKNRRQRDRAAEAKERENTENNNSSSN
Nature of the assay: universal protein binding microarray; Universal all-10-mer PBM (8x60K, AMADID 030236), 300 nM GST-tagged protein, Alexa Fluor 488 anti-GST; buffer, salt, pH and temperature not stated (as in Berger); high values mean tight binding. Conditions: protein: ivt; tags: N-terminal GST; dsDNA, one strand shown. The gist of the method: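 Binding was expressed as 8-mer E-scores calculated with the Universal PBM Analysis Suite. The GST-tagged homeodomains, made by in vitro transcription/translation, were applied in duplicate at 300 nM final concentration to universal 'all 10-mer' protein binding microarrays (8×60K format).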
As for ATCAATTA, the binding signal came out at 0.229 ± 0.0261 E-score.
Next, GGGCGATA: 0.347 ± 0.0047 E-score; CTATATTA: 0.152 ± 0.0427 E-score.
With GCCAATAC, the binding signal turned out to be 0.16 ± 0.00361 E-score.
The figure for CTTATCCA is 0.186 ± 0.0114 E-score.
Take GGTTATAC: the binding signal was 0.261 ± 0.0421 E-score.
The figure for ACCCATAT is 0.3794 ± 0.00238 E-score; for CGGATCTC it is 0.342 ± 0.0442 E-score; for AGGGGATG it is 0.201 ± 0.0454 E-score.
The figure for CTATCCTA is 0.198 ± 0.0137 E-score; for ATCGGTGG it is 0.189 ± 0.0514 E-score.
Next, ACACCAAC: 0.224 ± 0.00659 E-score; CGTATTAG: 0.174 ± 0.0547 E-score.
Turning to GATACAGC, the binding signal stood at 0.395 ± 0.00544 E-score.
For CATATCCA, the binding signal is 0.348 ± 0.0227 E-score.
Next, ACCATGTA: 0.197 ± 0.0756 E-score; ATCGCCTA: 0.232 ± 0.0537 E-score.
For GGTGATAC, the binding signal was 0.4856 ± 0.00178 E-score.
Next, GAGTGATA: 0.447 ± 0.0268 E-score; GATCGGAA: 0.167 ± 0.0621 E-score; ATGATATC: 0.476 ± 0.0196 E-score.
The figure for AGGGGGTG is 0.186 ± 0.0209 E-score; for ACCATGAT it is 0.269 ± 0.0126 E-score; for CCTCCGGA it is 0.203 ± 0.0104 E-score.
As for CAGATGAG, the binding signal is 0.203 ± 0.0236 E-score.
The figure for ACGGGGGA is 0.217 ± 0.0264 E-score; for TAATCCAA it is 0.1853 ± 0.00116 E-score.
Next, ACGGATTG: 0.179 ± 0.0302 E-score.
The figure for CTATACGA is 0.1804 ± 0.000898 E-score; for GATCACAC it is 0.351 ± 0.0284 E-score.
As for GGTATAGA, the binding signal amounted to 0.3008 ± 0.001 E-score.
As for TATCACGA, the binding signal was 0.373 ± 0.0201 E-score.
Next, AGATATAT: 0.337 ± 0.0754 E-score.
The figure for CAATACTC is 0.297 ± 0.043 E-score; for ACGTATCG it is 0.413 ± 0.0215 E-score; for CAATACGC it is 0.198 ± 0.00389 E-score.
The figure for ATGTGATA is 0.392 ± 0.0638 E-score; for ATATCCAG it is 0.373 ± 0.0215 E-score; for GAGGTATA it is 0.365 ± 0.0614 E-score.
With AGGATACA, the binding signal amounted to 0.337 ± 0.0073 E-score.
Next, ATACCATC: 0.384 ± 0.0257 E-score; ACGGTGTA: 0.255 ± 0.00781 E-score.
On to GTAATCTA, for which the binding signal stood at 0.15 ± 0.0468 E-score.
The figure for ATCGCTAG is 0.279 ± 0.0337 E-score; for CGATACAG it is 0.313 ± 0.044 E-score; for AATATCCG it is 0.317 ± 0.0622 E-score.
Next, GACGATAC: 0.453 ± 0.00476 E-score; ACCGCGCG: 0.175 ± 0.0242 E-score.
The figure for CTAGATAG is 0.197 ± 0.0328 E-score; for GGATGGTA it is 0.214 ± 0.0386 E-score; for AGCGTATA it is 0.233 ± 0.0627 E-score.
GTGTGTGA: the binding signal came out at 0.174 ± 0.0383 E-score.
Next, ATGACACC: 0.4711 ± 0.00199 E-score; ATAACCCC: 0.251 ± 0.0341 E-score; AGCCGGCT: 0.1726 ± 0.000438 E-score.
The figure for ATAATACG is 0.385 ± 0.0407 E-score.
The figure for AATACGAC is 0.18 ± 0.0741 E-score.
Consider ACACCGTC, for which the binding signal was 0.262 ± 0.00999 E-score.
For CGGTGTTA, the binding signal was found to be 0.312 ± 0.0102 E-score.
As for GAATGATA, the binding signal was 0.412 ± 0.066 E-score.
As for AGTATAAG, the binding signal was determined as 0.161 ± 0.0893 E-score.
The figure for CGAGTACC is 0.185 ± 0.0226 E-score.
The figure for ACACGATG is 0.156 ± 0.0256 E-score.
Next, TATTGCGA: 0.232 ± 0.0343 E-score; ATCGTCAT: 0.22 ± 0.00839 E-score; CTAAGATA: 0.241 ± 0.105 E-score.
As to AAGATCGG, the binding signal was 0.174 ± 0.064 E-score.
For CGCGATCA, the binding signal amounted to 0.272 ± 0.00455 E-score.
Next, CTAGATAC: 0.349 ± 0.00583 E-score; AGTGATCG: 0.25 ± 0.00845 E-score; GCATGATA: 0.4269 ± 0.00375 E-score.
Turning to CCGTATCA, the binding signal came out at 0.486 ± 0.00556 E-score.
For AATATGAT, the binding signal is 0.309 ± 0.00824 E-score.
Next, GTTATACA: 0.151 ± 0.064 E-score; ATACCTAT: 0.398 ± 0.0488 E-score; TACTCACA: 0.165 ± 0.0208 E-score.
Next, GCGCGATA: 0.379 ± 0.0395 E-score.
The figure for CTCATCTC is 0.158 ± 0.0133 E-score.
As for ATACTCTA, the binding signal amounted to 0.268 ± 0.0991 E-score.
The figure for AATCCGAC is 0.189 ± 0.00791 E-score; for CTATCCTC it is 0.282 ± 0.0379 E-score; for ATCTGTAC it is 0.221 ± 0.0203 E-score.
The figure for GACCGATA is 0.352 ± 0.0178 E-score; for ATCAGCGG it is 0.171 ± 0.08 E-score.
The figure for ATCATCGC is 0.326 ± 0.0174 E-score; for ATAATACC it is 0.421 ± 0.0503 E-score; for CGATACTC it is 0.45435 ± 0.000368 E-score.
With CTGGGATA, the binding signal came to 0.266 ± 0.0214 E-score.
The figure for GTGGATAA is 0.2486 ± 0.00124 E-score; for TCACATGA it is 0.166 ± 0.0132 E-score.
The figure for CAATAATA is 0.223 ± 0.0513 E-score.
The figure for ACGGATCC is 0.386 ± 0.0442 E-score; for TACACGGA it is 0.173 ± 0.0418 E-score.
As for CCTACACC, the binding signal stood at 0.163 ± 0.0313 E-score.
